# Measured values published in PubChem BioAssay (NCI).
# The panel holds about 83,000 compounds, 20% with a hit somewhere; the sample as a whole holds those more often.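 Results are percent growth after 48 hours of single-concentration exposure. 100 means growth as in untreated cells, lower positive values show inhibition; negative values down to -100 show cell death.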 A number with no mark means an inactive call. Activity calls are given as the source filed them.
# Tested on: SK-MEL-28 melanoma
# Assay: NCI-60 one-dose screen, 48 h (100 = growth as untreated, 0 = no growth, -100 = all killed)
# Details: 10 µM unless noted
# Procedure: Growth inhibition of the SK-MEL-28 human tumor cell line is measured as a screen for anti-cancer activity. Cells are grown in 96 well plates and exposed to the test compound for 48 hours. Compounds are tested at a single concentration, which is 10^-5 M for most compounds. The reported endpoint is percent growth (GI% or GIPRCNT), where numbers from 0 - 100% represent growth inhibition, and numbers from -100% - 0 represent cell death. For example, a value of 40 represents 60% growth inhibition. A value of 0 means no net growth occurred over the course of the experiment. A value of -40 indicates 40% of cells at the beginning of the experiment died by the end of the experiment. A value of -100 means all cells are dead at the end of the experiment.
# NCI-60 Human Tumor Cell Lines Screen was performed using the standard one-dose NCI protocol, which is described in more detail at https://dtp.cancer.gov/discovery_development/nci-60/default.htm.
# Compounds with GIPRCNT values below 10 were considered active. Activity score was based on GIPRCNT using the following formula: […]
# Score is 0 for GIPRCNT values of 100 or above, 50 for GIPRCNT values of 0, and 100 for GIPRCNT values of -100.
row,SMILES,growth
1,Cc1cc(N[C@@H]2CCC[C@H](Nc3ccnc4cc(Cl)ccc34)C2)nc(N2CCCCCC2)n1,-80.3% (active)
2,O=C1c2cc3c(cc2-c2c1c1ccc(F)cc1c(=O)n2C[C@H](O)[C@H](O)[C@H](O)CO)OCO3,-30.6% (active)
3,O=C(CN1CCCCC1)Nc1ccc2oc(=O)ccc2c1,121%
4,CCc1nc(N)nc(N)c1C#CC(C)c1cc(-c2ccnc(C)c2)c2oc(C)nc2c1 (stereo not given),41.1%
5,COc1ccc(C2C(C#N)=C(N)Oc3n[nH]c(-c4cccs4)c32)cc1I (stereo not given),108%
6,COc1ccc(-n2nc(C)c3c(Nc4ccc(NC(=O)Nc5c(Cl)cccc5Cl)cc4)ncnc32)cc1,81.9%
7,CCOC(=O)c1c(C)oc2ncnc(N3CCN(C(=O)COc4ccc(SC)cc4)CC3)c12,110%
8,CC1=C[C@H]2c3c(c(O)c(O)c4oc5cc(O)ccc5c(=O)c34)[C@H](c3cc(O)c(O)c4oc5cc(O)ccc5c(=O)c34)[C@H]2C(C)(C)C1,46.9%
9,C=C1C(=O)O[C@H]2[C@H]1CC/C(COC(=O)c1cc3cc(OC)ccc3[nH]1)=C\CC[C@@]1(C)O[C@@H]21,-80.8% (active)
10,Cc1cc(N2CCOCC2)nc(N[C@@H]2CCC[C@H](Nc3ccnc4cc(Cl)ccc34)C2)n1,-74.3% (active)
11,O=c1c(F)cn(Cc2ccccc2CCl)c(=O)n1Cc1ccccc1CCl,-65% (active)
12,Oc1cccc2ccc(N/N=C/c3cc(CN4CCOCC4)c(O)c4ncccc34)nc12,24%
13,COCCNc1ccc2c3c(cccc13)C(=O)N(CCN(C)C)C2=O,37.5%
14,C=CC(COC(c1ccccc1)(c1ccccc1)c1ccccc1)N(CC)CC (stereo not given),59.4%
15,O=c1nc2oc3ccc4ccccc4c3cc-2s1,56.7%
16,NC(=O)c1cc(Cl)ccc1NC(=O)/C=C/c1ccccc1,40.6%
17,c1ccc(CCNc2ncnc3[nH]ncc23)cc1,114%
18,CCN(CC)CCCCNc1c2ccc(Cl)cc2nc2ccc(OC)cc12,-82.5% (active)
19,CC(=O)OCCC/C(=C/c1cc2ccccc2c2ccccc12)[N+](=O)[O-],-99.5% (active)
20,COc1ccc(/C=C(\C#N)C(=O)Nc2cccc(Nc3nc(SC)nc(-c4cccc([N+](=O)[O-])c4)c3C#N)c2)cc1OC,105%

row,SMILES,growth
1,CCCCN(CCCC)CCCn1c(-c2ccccc2)ccc1-c1ccccc1,88.8%
2,Cn1ncc2c(=O)nc3c(-c4ccccc4)n[nH]n3c21,138%
3,FC(F)(F)c1[nH]ncc1-c1nc2ccc3n[nH]c(C#Cc4cccnc4)c3c2c2c1CCCC2,32.4%
4,CC1CCNC(C)C1 (stereo not given),115%
5,NS(=O)(=O)c1ccc(CN=C2NC(=O)S/C2=C\c2ccc(Br)cc2)cc1,100%
6,Cc1cc(C)nc(SC2=C(Nc3cccc(Cl)c3C)C(=O)N(Cc3ccccc3)C2=O)n1,85.1% [30 µM]
7,Cc1cc(N2CCN(C)CC2)nc(NC2CCCC(Nc3ccnc4cc(Cl)ccc34)C2)n1 (stereo not given),-75.8% (active)
8,CSc1nc(NCc2ccccc2)c(C#N)c(-c2cccc([N+](=O)[O-])c2)n1,102%
9,Clc1ccc2c(NCCNc3nc(N4CCOCC4)nc4ccccc34)ccnc2c1,-47.5% (active)
10,COc1cc(/C=C/C(=O)c2cccnc2Nc2ccc(F)cc2)cc(OC)c1OC,72.1%
11,C=CC(=O)Nc1cccc(-c2nc(SC)nc(NCCc3ccc(OC)c(OC)c3)c2C#N)c1,72.3%
12,CNC(=O)c1cc(Oc2ccc(NC(=O)Nc3ccc(Cl)c(OC(F)(F)F)c3)c(F)c2)ccn1,13.7%
13,CC(C)n1c(/C=C/[C@@H](O)C[C@@H](O)CC(=O)O)c(-c2ccc(F)cc2)c2ccccc21,72.9%
14,O=C(COc1ccc(/C=C2\CSc3ccccc3C2=O)cc1)Nc1nccs1,124%
15,COc1ccc(CCNc2nc(SC)nc(-c3cccc([N+](=O)[O-])c3)c2C#N)cc1OC,91.8%
16,O=C1C=CC(=O)N1c1ccc2c(c1)Cc1cc(F)ccc1-2,99.9%
17,CCN1CCN(c2nc(NCCCNc3ccnc4cc(Cl)ccc34)c3ccccc3n2)CC1,-66.4% (active)
18,CC(=O)O[C@H]1CC[C@]2(C)[C@H]3CC=C4[C@@H]5CC(C)(C)CC[C@]5(C(=O)NCCNCCNCCN)CC[C@@]4(C)[C@]3(C)CC[C@H]2C1(C)C,93.1%
19,CCOC(=O)n1cc(-c2nonc2-c2cn(C)c3ncccc23)c2ccccc21,104%
20,O=C(COc1ccc(-c2nc3cc(Cl)c(Cl)cc3[nH]2)cc1)N=Nc1c(O)[nH]c2ccccc12,-49.1% (active)
